# In all, about 38,000 compounds went through this assay and about 1,200 (3.2%) showed an effect of 50% or more. The median lay at about -58%. This is one part of a sample in which strong results are shown more often than they occur.
# Test system: Plasmodium falciparum
# Experiment: Calibr Malaria Delayed Death Assay SOP
# Format: functional, organism-based
# Design: scale not given: in the data most compounds retested in dose-response had high values
# Conditions: concentration 4.99e-06 (unit not given; other assays of the set use mol/L)
row,Compound,Percent Effect
1,Cc1ccccc1N1CCN(c2nc(N(C)C)nc3c2CCNC3)CC1,36.34%
2,CO[C@@H]1CCN(Cc2cccc(C)n2)[C@@H]2CN(Cc3ccncc3)C[C@@H]21.O=C(O)C(F)(F)F.O=C(O)C(F)(F)F.O=C(O)C(F)(F)F.O=C(O)C(F)(F)F,30.62%
3,Cc1occc1C(=O)N1C[C@@H]2OCCN(CCN3CCCC3)[C@@H]2C1.O=C(O)C(F)(F)F.O=C(O)C(F)(F)F,-96.04%
4,O=C(CCn1cccc1)N1CCc2[nH]nc(COc3ccccc3)c2C1,-21.18%
5,NC(=O)CCC1CCCN(c2ccnc3cc(F)ccc23)C1 (centres undefined),82.57%
6,Cn1cc(CN2CCCC(CCc3ccc(F)cc3)C2)cn1 (centres undefined),73.58%
7,OC1CCN(Cc2ccc(CNc3ncc(Cl)cc3F)cc2)CC1,26.38%
8,Cc1cc(F)cc2c(N3CCC(S(N)(=O)=O)CC3)c(C#N)cnc12,-75.95%
9,CN(C)c1cc(CNC(=O)c2n[nH]c(=O)c3ccccc23)ccn1,-121.9%
10,CCn1cc(CN2CCCC(c3[nH]ncc3-c3ccc(C)cc3)C2)cn1 (centres undefined),60.35%
11,Cc1ccnc(N2CCCC(c3nncn3C3CC3)C2)n1 (centres undefined),-51.92%
12,Cc1ccc(N(C)CC(O)COCc2ccccc2)c(C)c1 (centres undefined),-54.55%
13,CC(C)CC(NC(=O)c1ccn(C)c(=O)c1)c1ccccc1 (centres undefined),-106.6%
14,Fc1cnc(N2CC3(CCN(Cc4ccsc4)C3)C2)nc1.O=C(O)C(F)(F)F,-1.441%
15,O=C(C1CCCCC1)N1CCC2(CCCN2CC2CC2)CC1.O=C(O)C(F)(F)F,-22.84%
16,O=C(C1CCCCC1)N1CCC(c2n[nH]c3nccnc23)CC1,-76.32%
17,CC(C)Oc1ncccc1CNC(=O)C1CCCN(C(=O)C2CC2)C1 (centres undefined),-154.7%
18,COc1ccc(CNCc2cc(Br)c3c(c2)OCO3)cc1,-51.11%
19,CC(C)Cn1ncc(C(=O)NS(=O)(=O)c2ccccc2)c1C1CC1,-129.8%
20,CSCCN1C(=O)CC(C)(c2ccc(Br)cc2)C1=O (centres undefined),-78.64%
21,O=C(COc1coc(CN2CCCCC2)cc1=O)Nc1ccccc1Cl,-97.93%
22,CCOc1ccc2nc(CN3CCOC(CN)C3)ccc2c1 (centres undefined),-11.41%
23,O=C1CC(c2ccncc2)c2c(sc3c2CCCC3)N1 (centres undefined),55.71%
24,CCCn1ncc(CN2C[C@@H]3CCCN3C[C@H]2Cc2ccccc2)c1C,55.8%
25,CCCN(CCC)c1ncc(S(=O)(=O)c2ccccc2)c(N)n1,-11.95%

row,Compound,Percent Effect
1,Cn1cc(CC(=O)N2CCC(Nc3cccnn3)CC2)c2ccccc21,-27.56%
2,Cc1oc(-c2cccc(F)c2F)nc1CN(C)CCO,-89.89%
3,CCc1ccc(CN2CCNC(C(=O)N3CCN(C)CC3)C2)o1 (centres undefined),-22.63%
4,Cc1nc(-n2cnnc2)ccc1-c1cccc2c1CCNC2,68.26%
5,Cc1ccc(C(=O)N2CC[C@@]3(O)CCCC[C@H]3C2)cc1,-98.64%
6,Cn1cnnc1CCC(=O)N1CCCC(OCc2cccnc2)C1 (centres undefined),-207.3%
7,O=C(C[C@@H]1COC[C@H]2CN(Cc3cccnc3)C[C@@H]12)N1CCOCC1.O=C(O)C(F)(F)F.O=C(O)C(F)(F)F,-46.72%
8,Cc1nc(N2CCCC2)ncc1C(=O)Nc1ccc(Br)cc1,-75.85%
9,CCCSCC(=O)N1CCCC(CO)(CCC)C1 (centres undefined),-200.5%
10,CC(=O)Nc1cccc(CN2CCCC2C(=O)Nc2nccs2)c1 (centres undefined),-76.05%
11,Cc1ncoc1C(=O)N1CCOC(CC2CCCCC2)C1 (centres undefined),-117.2%
12,CC(NCc1ccncc1)c1cc2c(cc1Br)OCCO2 (centres undefined),7.247%
13,CCn1nccc1C(=O)NC(Cn1cccn1)C(C)(C)C (centres undefined),-34.87%
14,Cc1ccnc(CC(C)N(C)c2cc(C3CCNCC3)nc(C)n2)c1 (centres undefined),-104.4%
15,Cc1ccc(CN2CCC3(CCN(Cc4ccncc4)CC3)CC2)cc1,77.61%
16,Cc1nc(CN2CCC3(CC2)C(=O)N(C)CCN3C)cs1.O=C(O)C(F)(F)F.O=C(O)C(F)(F)F.O=C(O)C(F)(F)F,-106.3%
17,CCn1cc(CN2CCCN(C3Cc4ccccc4C3)CC2)cn1,8.565%
18,CS(=O)(=O)N1C[C@H]2CN(CC3CC3)C(=O)[C@H]2C1,-17.38%
19,CSc1ccc(-c2nc(CN3C[C@@H](C)NC[C@@H]3C)c(C)o2)cc1,-63.77%
20,Cn1cc(CN2CCCC3(COCCN(Cc4c[nH]nn4)C3)C2)cn1.O=C(O)C(F)(F)F.O=C(O)C(F)(F)F (centres undefined),-58.09%
21,c1ccc2oc(CN3CCCCC3Cn3cncn3)nc2c1 (centres undefined),-88.89%
22,CN(C)S(=O)(=O)N1CC[C@]2(O)CCN(Cc3cccc(C#N)c3)C[C@@H]2C1,-65.92%
23,CC(NC(=O)C1CN(c2ncnc3c2nnn3C)C1)c1ccccc1 (centres undefined),-135.3%
24,c1cnn(CC2CN(Cc3nc(-c4ccoc4)no3)CCO2)c1 (centres undefined),-25.36%
